Sampled rows, rich in hits. Any-hit rate of the full collection: about 5.8%.
MCF10A rerep: DNA re-replication induction in MCF 10a cells | MCF 10A DNA re-replication, Hoechst nuclear intensity, 48 h | Potency, µM (series often up to 46.1 µM), for inactives: at the top dose activity, positive = re-replication, usual class: activators | 350,000 tested, 2.9% active | AID 624296; note: % of control where 0% means no effect; nearly all actives have a fitted effect of over 50% in size
SW480 rereplic: DNA re-replication induction in SW480 cells. SW480 DNA re-replication, Hoechst DNA content imaging, 48 h. Potency, µM (highest dose often 46.1 µM), inactives show at the highest dose re-replication activation, usual class: activators. 340,000 tested, 1.8% active; note: % of control where 0% means no effect; nearly all actives have a fitted effect of over 55% in size
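Image-based DNA-content assay: after two days of treatment, nuclei were labelled with the DNA dye Hoechst and imaged, and hits were compounds raising the count of nuclei showing high fluorescence intensity.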
KB-3-1 cytotox: kills parental KB-3-1 adenocarcinoma cells; KB-3-1 viability, CellTiter-Glo ATP luminescence, 72 h; AID 1347075; Potency, µM (doses to about 46.1 µM), hits mostly cytotoxic; 400,000 tested, 1.4% active; note: % is set by controls: 0 for no effect and ±100 for the full control effect; nearly all actives have a fitted effect of over 60% in size
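KB-3-1 cells, DMEM (no phenol red) + 10% FBS; compound by pin transfer, 72 h, 37 °C. Readout: CellTiter-Glo luminescence after 10 min. Data normalized, curve-fitted.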
12-LOX inh: inhibitors of human 12S-lipoxygenase ALOX12. Potency, µM (top dose mostly 108 µM), without a hit: at the highest dose activity change, negative = inhibition, most hits filed as inhibitors. 580,000 tested, 1.1% active. P18054. purified 12hLO, xylenol orange hydroperoxide absorbance. AID 1671190; note: % is set by controls: 0 for no effect and ±100 for the full control effect
Target sequence (P18054 whole entry, looked up): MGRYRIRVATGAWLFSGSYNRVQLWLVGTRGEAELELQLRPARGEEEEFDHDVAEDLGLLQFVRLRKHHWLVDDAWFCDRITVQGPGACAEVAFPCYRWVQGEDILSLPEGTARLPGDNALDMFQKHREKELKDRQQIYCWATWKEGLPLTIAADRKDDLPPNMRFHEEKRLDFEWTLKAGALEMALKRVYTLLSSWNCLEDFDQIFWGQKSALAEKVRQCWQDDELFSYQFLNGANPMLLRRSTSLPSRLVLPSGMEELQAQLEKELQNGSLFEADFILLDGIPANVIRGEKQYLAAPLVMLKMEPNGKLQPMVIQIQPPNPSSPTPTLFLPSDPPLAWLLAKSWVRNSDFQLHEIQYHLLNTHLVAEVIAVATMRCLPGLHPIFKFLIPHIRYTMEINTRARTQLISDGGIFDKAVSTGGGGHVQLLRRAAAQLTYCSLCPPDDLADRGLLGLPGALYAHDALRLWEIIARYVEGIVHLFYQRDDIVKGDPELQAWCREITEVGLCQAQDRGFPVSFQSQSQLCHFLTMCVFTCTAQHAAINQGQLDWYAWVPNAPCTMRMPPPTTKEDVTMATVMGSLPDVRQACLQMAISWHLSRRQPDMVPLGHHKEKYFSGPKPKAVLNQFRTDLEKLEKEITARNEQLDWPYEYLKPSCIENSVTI
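Purified human 12hLO (150 nM final) in 25 mM Hepes, 0.01% Triton X-100, pH 7.0 was preincubated 15 min at room temperature with compound. Then 40 uM arachidonic acid was added, 30 min. Hydroperoxide was read by Fe-XO absorbance ratio 573/405 nm.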
PINK1 modulator: PINK1 expression modulation | PINK1 immunofluorescence, high-content cytometry, 24 h | 410,000 tested, 0.2% active | AID 624263 | Potency, µM (doses to about 76.6 µM), without a hit: top-dose activation (PINK1 increase), usual class: activators; active = well fitted activation curve with a large enough effect; inconclusive = small, poorly fitted or top-dose-only effect; cell line not stated here; note: % of control where 0% means no effect; nearly all actives have a fitted effect of over 65% in size
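Readout is PINK1 immunofluorescence, quantified alongside mitochondrial, cell and nuclear markers by laser-scanning microplate cytometry. Cells from a stable line were exposed to compound titrations (5 concentrations) for 24 hours, with CCCP controls.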
KB-V1 cytotox: kills drug-selected multidrug resistant KB-V1 cells | 400,000 tested, 3.4% active | Potency, µM (doses to about 46.1 µM), most hits filed as cytotoxic | AID 1347076 | KB-V1 MDR cells viability, CellTiter-Glo, 72 h; note: % is set by controls: 0 for no effect and ±100 for the full control effect; nearly all actives have a fitted effect of over 60% in size
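KB-V1 MDR subline cells in DMEM (phenol-red free, 10% FBS) exposed to compounds in qHTS concentration series for 72 h at 37 degrees C. Viability read by CellTiter-Glo luminescence; concentration-effect curves fitted after normalization and correction.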
Numbers without * were called inactive; i = inactive; ? = inconclusive; . = not tested or not shown; [ ] = remark or other dose. Unless noted, calls come from the whole dose curve; as a rule, active = well fitted curve in the direction sought with a large enough effect; inconclusive = small, poorly fitted or top-dose-only effect, or another doubt; inactive = no such curve, though single readings can be large; an effect the other way counts as inactive or inconclusive. Potency is the fitted concentration of half-maximal effect.

SMILES	MCF10A rerep	SW480 rereplic	KB-3-1 cytotox	12-LOX inh	PINK1 modulator	KB-V1 cytotox
CCOc1ccccc1NC(=O)c1c(NC(=O)COc2ccccc2)sc2c1CCCCC2	.	.	4.6µM*	0%	9%	?
CCOC(=O)c1cnc(-n2nc(C)cc2C)nc1NNc1nc(-c2ccccc2)cc(-c2ccccc2)n1	?	?	26µM*	.	?	?
CC(=O)N1c2ccccc2C(C)=CC1(C)C	-5%	-14%	i	3%	0%	i
O=C1c2cccc(OCc3ccc(F)cc3)c2CCN1Cc1ccccc1	?	-2%	16µM*	0%	24%	?
COc1ccc(C(=O)/C=C/c2cc(C(=O)O)cc3c2OCOC3)c(O)c1	18µM*	3%	i	-24%	9%	i
O=C(NC(Cc1ccccc1)C(=O)N1CCN(c2ccccc2)CC1)c1ccco1 (centres undefined)	.	.	.	-2%	.	.
CCOC(=O)c1sc(SC)c2c1CCC/C2=N/OC	1%	-13%	i	-1%	17%	i
CCc1ccc(NC(=O)CSc2nc3n[nH]c(C)c3c(=N)n2-c2ccccc2C)cc1	.	.	i	-10%	-1%	i
Cn1c2c(c(=O)[nH]c1=O)C(c1ccc(C(=O)O)cc1)C1=C(N2)c2ccccc2C1=O (centres undefined)	.	.	.	45µM*	.	.
CCn1cc(CNC(=O)c2cc(COc3ccc(F)cc3Cl)on2)cn1	?	18µM*	?	0%	0%	?
O=C(C1CCN(c2nc(-c3cccs3)nc3ccccc23)CC1)N1CCCCCC1	.	.	.	8%	.	.
CC1(C(=O)NCc2ccccc2)Cc2c(-c3ccccc3)ccnc2O1 (centres undefined)	.	.	21µM*	-1%	5%	?
CCOc1ccc(C(C)=O)cc1COc1cccnc1[N+](=O)[O-]	?	21µM*	?	-13%	7%	12µM*
Cc1ccc(S(=O)(=O)N2CCCN(S(=O)(=O)c3ccc(C(F)(F)F)cc3)CC2)cc1	7.3µM*	9%	i	-25%	18%[38.3 µM]	?
Cc1ccc(/C=N\Nc2cn[nH]c(=O)c2Cl)cc1	-2%	-2%	7.1µM*	-3%	-5%[38.3 µM]	?
COc1cccc(CNc2nc3cc(-c4ccccc4C)sc3c(=O)n2C)c1	.	.	i	-12%	10%	i
COC(=O)c1ccccc1NC(=O)N1CCN(S(=O)(=O)c2ccc(Cl)cc2)CC1	?	9.2µM*	i	-12%	0%	?
O=c1[nH]c2cc3c(cc2cc1C(c1nnnn1Cc1ccccc1)N1CCN2CCCC2C1)OCCO3 (centres undefined)	-4%	1%	i	-7%	-2%[38.3 µM]	i
COc1ccccc1CN1CCC(CNC(=O)c2cnn(-c3ccc(Cl)cc3)c2C2CCN(C(=O)OC(C)(C)C)CC2)CC1	.	.	16µM*	-6%	-3%	?
O=C(O)Cn1ccc2cc(OCc3cccc(-c4ccc(F)cc4F)c3)cnc21	.	.	.	35µM*	.	.
CCOc1cc(/C=C\[N+](=O)[O-])ccc1OCC(=O)Nc1ccccc1C	2.9µM*	?	i	.	-1%	i
COc1ccc(C(=O)NCC(C)O)cc1 (centres undefined)	.	.	.	-17%	.	.
C=CCC(NC(C)=O)C(=O)O (centres undefined)	.	.	.	7%	.	.
COC(=O)c1c(NC(=O)c2ccccc2C(=O)O)sc2c1CCC2	9%	-2%	i	49%	2%	i
O=C(O)c1cc(-c2cccc(Cl)c2)nc2c(Cl)cccc12	.	.	.	-3%	.	.
SMILES	MCF10A rerep	SW480 rereplic	KB-3-1 cytotox	12-LOX inh	PINK1 modulator	KB-V1 cytotox
CC(C)c1ccc(S(=O)(=O)N2CCN(C(C)C(=O)N3CCCC3)CC2)cc1 (centres undefined)	2%	0%	i	-7%	-1%	26µM*
Cc1nc2c(=O)[nH]c(=S)n(C)c2nc1C	-1%	-701%	i	32µM*	3%	i
COc1cccc(Nc2n[nH]c(=S)s2)c1	4%	-3%	i	45µM*	1%	i
COc1ccc(N2C(=O)C3CC(C)=C(C)CC3C2=O)c(OC)c1 (centres undefined)	-3%	9%	i	0%	1%	i
COC(=O)[C@H](Cc1c[nH]c2ccccc12)NCc1cccc(B(O)O)c1	-8%	4.6µM*	i	?	-1%	i
Cc1cccc(CN2CCc3ncc(C(=O)NCc4ccccc4)n3CC2)c1	.	.	.	49%[176 µM]	.	.
CCc1oc2ccccc2c1/C=C/C(=O)NC1CCCC1	.	.	.	-7%	.	.
COc1ccc(C(=O)c2oc3nc(C)cc(C)c3c2N)cc1	15%	16%	i	?	0%	?
CCNC(=O)NC(=O)CN(Cc1ccccc1)c1ccccc1	.	.	.	29%	.	.
Cn1c(CCNC(=O)CCc2ccc3c(c2)CN(C(=O)C2CC2)CCO3)nc2ccccc21	.	.	.	-5%	.	.
CCN(CC)c1ccc(C2C(C(=O)OC(C)C)C(=O)CC(C)(O)C2C(=O)OC(C)C)cc1 (centres undefined)	14%	1%	i	-3%	3%	18µM*
CN(C)C[C@@H]1CN(c2ncccn2)C[C@H]1NS(=O)(=O)Cc1ccc(F)cc1	.	.	.	41%	.	.
O=C(Nc1ccc(-c2csc(Nc3cccc(C(F)(F)F)c3)n2)cc1)c1ccccc1	18µM*	?	?	-10%	1%	i
Cc1nc2cc(-c3ccccc3)nn2c(C)c1CCC(=O)NCc1ccc2c(c1)OCO2	.	.	.	-50%	.	.
O=C(NCc1cccnc1)C1CCN(c2ccc(S(=O)(=O)N3CCOCC3)cc2Cl)CC1	11%	?	23µM*	-1%	9%	i
COc1ccc2cc(/C=N/O)c(Cl)nc2c1	0%	16%	i	-6%	2%	?

Bioassay records from PubChem.
